A short description of test [1]: NCI Yeast Anticancer Drug Screen. Data for the rad50 strain (AID 155).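 Also: 0% = growth of vehicle-only cultures of the same strain.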 The note with it: S. cerevisiae rad50 strain growth inhibition; at 50.0 µM; hits give high values. In a few lines: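 Readout: growth inhibition relative to vehicle-treated cultures. Compound exposure was carried out in a genetically defined yeast strain deficient in DNA damage repair.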
Test [2] in a line: NCI Yeast Anticancer Drug Screen. Data for the mec2-1 strain (AID 157). The note with it: S. cerevisiae mec2-1 strain, at 50.0 µM, hits give high values. An outline of the steps: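 Mutant yeast (mec2-1) grown with compound; growth inhibition relative to vehicle control reported.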
Test [3] can be described thus: NCI Yeast Anticancer Drug Screen. Data for the sgs1 mgt1 strain (AID 161).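 Also: 0% = growth of cultures given vehicle only.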 The conditions noted are these: S. cerevisiae sgs1 mgt1 strain, at 50.0 µM, hits give high values. An outline of the steps: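 Compounds are added to genetically altered yeast, and growth is compared with cultures given vehicle alone to give percent inhibition.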
A short description of test [4]: NCI Yeast Anticancer Drug Screen. Data for the cln2 rad14 strain (AID 165).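 Also: 0% = growth equal to vehicle treated cultures.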 The note with it: S. cerevisiae cln2 rad14 strain, at 50.0 µM, hits give high values. An outline of the steps: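 Readout is yeast growth inhibition versus vehicle-treated controls, using a strain with cln2 and rad14 alterations exposed to compound.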
Test [5] is described as follows: NCI Yeast Anticancer Drug Screen. Data for the bub3 strain (AID 167). The conditions noted are these: S. cerevisiae bub3 mutant strain, at 50.0 µM, hits give high values. An outline of the steps:
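Readout: yeast growth inhibition, expressed relative to vehicle-only wells. The test organism is a mutant strain from a panel with lesions in DNA repair or checkpoint genes.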

The nature of test [6]: NCI Yeast Anticancer Drug Screen. Data for the mlh1 rad18 strain (AID 175). The conditions noted are these: S. cerevisiae mlh1 rad18 strain growth inhibition; at 50.0 µM; hits give high values. An outline of the steps: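 Genetically defined yeast (DNA repair-deficient) exposed to compounds; growth inhibition determined relative to vehicle.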

Compounds without any hit were thinned out: in the full panel of roughly 79,000, 15% have a hit. Values without a mark were called inactive. Calls of active or inactive are those of the source. Rule as the data show it: active = growth inhibition above about 70%; inactive = the rest.

21 molecules from PubChem BioAssay (NCI) can be followed below.

As to `CN(C)P(=O)(Nc1ccc(Cl)cc1)Nc1ccc(Cl)cc1`, the growth inhibition was 11.7% in test [1]; -1.9% in test [2]; 2.1% in test [3]; 3.9% in test [4]; 12.7% in test [5]; 7.5% in test [6].
Take `C=CCOc1ccc(C2C(C(=O)OC)C(=O)CC(O)(c3ccccc3)C2C(=O)OC)cc1OC` (stereo unspecified): the growth inhibition in test [1] was -63.2%; in test [2], -24.6%; in test [3], -14.9%; in test [4], -13.2%; in test [5], -0.9%; in test [6], -19.7%.
Regarding `CC(C)(N)CNc1ccccc1`, the growth inhibition in test [1] is -0.55%; in test [2] it was -4.95%; in test [3], -9.85%; in test [4] it was -11.1%; in test [5] it was 15.7%; in test [6], -4.4%.
As to `O=S(=O)(O)Cc1cccc2ccccc12`, the growth inhibition in test [1] is 38%; in test [2] it was 6.7%; in test [3] it was 11.8%; in test [4] it was -17.6%; in test [5], -2.65%; in test [6], 22.6%.
`Brc1ccc(C=C2c3ccccc3-c3ccccc32)cc1`: the growth inhibition in test [1] is -11.1%; in test [2] it was -8%; in test [3], -16.4%; in test [4] it was 6.85%; in test [5], 7.65%; in test [6], 1.95%.
As for `CCCCN(CCCC)/C(=C/C(=O)OC)C(=O)OC`, the growth inhibition is 20.1% in test [1]; 8.55% in test [2]; 10.1% in test [3]; 14.2% in test [4]; 26.9% in test [5]; 13.6% in test [6].
For the molecule `CCOC(=O)c1oc2ccc(OC)c3c2c1CCC3`, the growth inhibition was 2.8% in test [1]; -1% in test [2]; 6.3% in test [3]; 15.4% in test [4]; 11.6% in test [5]; 19.6% in test [6].
Consider `CCOC(=O)CNC(=O)C(Cc1ccccc1)NC(=O)CNC(=O)OCc1ccccc1` (stereo unspecified), for which the growth inhibition is 22.4% in test [1]; 8.6% in test [2]; 15.5% in test [3]; 20.4% in test [4]; 0.75% in test [5]; 20.8% in test [6].
In the case of `CN(C)C(=O)c1ccc([N+](=O)[O-])cc1`, the growth inhibition in test [1] was 21.1%; in test [2], 6.4%; in test [3], 11.8%; in test [4], 12.1%; in test [5], -4.75%; in test [6] it was -23.4%.
As to `COc1ccc(C2(C)OC(=O)c3ccccc32)c2ccccc12` (stereo unspecified), the growth inhibition in test [1] is 71% (active); in test [2] it was 49.9%; in test [3] it was 46.3%; in test [4], 39.2%; in test [5], 73.2% (active); in test [6] it was 65.7%.
In the case of `Cc1ccc(NC(=O)CC2SC(=Nc3cccc(Cl)c3C)NC2=O)cc1` (stereo unspecified), the growth inhibition in test [1] was 30.9%; in test [2] it was 27.9%; in test [3], 41.5%; in test [4] it was 28.7%; in test [5], 26.1%; in test [6], 11%.
For the molecule `CCC(O)(Cc1ccccc1)C(C(=O)O)c1ccccc1` (stereo unspecified), the growth inhibition is -32% in test [1]; -31.1% in test [2]; 4.6% in test [3]; 4.9% in test [4]; -28.1% in test [5]; -26% in test [6].
`O=C(Cc1ccccc1)Nc1ccccc1Cl`: the growth inhibition in test [1] is -8.1%; in test [2], 0.35%; in test [3], 4.55%; in test [4], 21.2%; in test [5], 14.7%; in test [6] it was 1.95%.
Take `Nc1nc2nc(-c3ccccc3)[nH]c2c(=O)[nH]1`: the growth inhibition in test [1] was -3.7%; in test [2] it was 6.75%; in test [3], -0.15%; in test [4], -52.2%; in test [5], -15.1%; in test [6], -12.4%.
For the molecule `CC(C)c1nc2c([nH]1)c(=O)n(C)c(=O)n2C`, the growth inhibition is 30.2% in test [1]; 6.85% in test [2]; 26.4% in test [3]; 18% in test [4]; 2.8% in test [5]; 17.9% in test [6].
As for `COC(=O)N/N=C/c1ccc(C)cc1`, the growth inhibition was -4.1% in test [1]; -8.05% in test [2]; -10% in test [3]; -37.9% in test [4]; -3.9% in test [5]; -4.1% in test [6].
Turning to `C=CCC(OCCC)c1ccc2c(c1)OCO2` (stereo unspecified), the growth inhibition in test [1] is -7.1%; in test [2], 0.6%; in test [3] it was -0.65%; in test [4], 5.05%; in test [5], 3.4%; in test [6] it was -12.6%.
In the case of `CCN(CC)CCCCNc1ccnc(N)n1`, the growth inhibition is -8.65% in test [1]; -10.5% in test [2]; 2.7% in test [3]; -23.3% in test [4]; 18.2% in test [5]; 16% in test [6].
With `CCOC(=O)c1c(N)sc2c1C(C(=O)OCC)CCCC2` (stereo unspecified), the growth inhibition in test [1] is -11.1%; in test [2], 7.5%; in test [3], 27.3%; in test [4], -16.2%; in test [5], 37.5%; in test [6], 38.2%.
On to `O=C(Nc1ccccc1)C(=O)Nc1ccccc1`, for which the growth inhibition was 5.4% in test [1]; -18.1% in test [2]; -8.05% in test [3]; -12.7% in test [4]; -10.9% in test [5]; -4.25% in test [6].
Turning to `COc1cc2c(c(OC)c1OC)-c1ccc(S(=O)(=O)Cc3ccccc3)c(=O)cc1C(NC(C)=O)CC2` (stereo unspecified), the growth inhibition is 34.5% in test [1]; 16.2% in test [2]; 9.8% in test [3]; -2.3% in test [4]; 1.25% in test [5]; 21.8% in test [6].
